Data published in PubChem BioAssay AID1035475 (Broad Institute, 2014).
Measured potencies and affinities stand elsewhere. Records with an inconclusive call do not appear. A number with no mark means an inactive call.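 Rule for the calls: active = fluorescent signal drops by 40% or more, counted as a hit; inconclusive = no clear call, values can overlap the other calls; inactive = the rest, including any activity in the opposite direction.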

Assay: blockers of FN fibrillogenesis by fibroblasts – AH1F cells, Alexa488-FN fluorescence, cherry-picks, dose response (AID 1035475);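 note: AH1F fibroblasts incorporating labeled fibronectin into their extracellular matrix; 0% = neutral control wells and -100% = wells without labeled fibronectin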
Conditions: Alexa488-fibronectin deposition fluorescence, overnight; series mostly up to 35 µM; activity change, negative = inhibition: at the top concentration

Compound	activity change, negative = inhibition [%]
Cn1cnc(S(=O)(=O)N2CCN(c3ccccc3)CC2)c1	-23.9
Cc1ccc(Nc2nnc(SCc3ccccc3)s2)cc1	-41
O=C(Nc1ccccc1F)N1C[C@@H]2[C@H](c3ccccc31)[C@H](CO)N2C(=O)C1CC1	28.6
Cc1oc2ccc(O)cc2c1C(=O)c1ccc(Br)cc1	-1.76
C[C@H](CO)N1C[C@H](C)[C@@H](CN(C)Cc2ccc(-c3ccccc3)cc2)Oc2ccc(NC(=O)CCCN(C)C)cc2C1=O	27
CN1c2ccc(-c3ccccc3)cc2[C@H]2[C@H](CCN2C(=O)CN2CCOCC2)[C@H]1CO	34.4
COC(=O)C[C@H]1CC[C@H]2[C@H](COc3ccc(NC(=O)Cc4cccs4)cc3C(=O)N2C)O1	16.8
Cc1ccc(S(=O)(=O)N2CC3(C)CN(S(=O)(=O)c4ccc(C)cc4)CC(C)(C2)C3=O)cc1	6.47
C[C@H](CO)N1C[C@H](C)[C@@H](CN(C)C(=O)Nc2cccc3ccccc23)Oc2c(NC(=O)Nc3ccc(C(F)(F)F)cc3)cccc2C1=O	22.4
CO[C@H]1CN(C)C(=O)c2cc(NC(=O)Nc3cc(Cl)cc(Cl)c3)ccc2OC[C@H](C)NC[C@H]1C	9.38
O=C(Nc1ccccc1F)N1C[C@@H]2[C@H](c3ccccc31)[C@@H](CO)N2C(=O)C1CC1	16.1
CC1CN(C(=O)c2cc3c(=O)n4ccccc4nc3n2C)CC(C)O1 (configuration not stated)	-7.05
C[C@@H]1CN([C@H](C)CO)C(=O)c2cc(-c3ccccc3)cnc2O[C@@H]1CN(C)C(=O)c1cccc(F)c1	46
COc1cccc(-c2ccc3c(c2)[C@H]2[C@H](CCN2S(=O)(=O)c2cccc(OC)c2)[C@@H](CO)N3)c1	-7.81
CC(C)(C)[S@@](=O)N1Cc2cc(C(=O)NCc3ccccc3F)nc(-c3cccc(-c4ccncc4)c3)c2[C@H]1CCO	-7.62
CCN(Cc1ccncc1)C(=O)c1ccc2c(c1)S(=O)(=O)c1ccccc1C2=O	-11.4
COc1ccccc1N(CC(=O)N(CC(C)C)CC(C)C)S(=O)(=O)c1cccs1	-12.1
CCc1nc2c(OCCc3cccc(OC)c3)cccn2c1N(C)C(=O)c1ccc(C)cc1	-32.4
C[C@H]1CN([C@@H](C)CO)C(=O)c2cc(NC(=O)C3CCCCC3)ccc2O[C@H]1CN(C)Cc1ccc(-c2ccccc2)cc1	9.85
COc1ncccc1C(=O)NC1CCCc2c1cnn2-c1ccc(C)c(C)c1 (configuration not stated)	-16.2
C=CCC[C@H](Cc1ccc(F)cc1)C(=O)OC[C@H](Cc1c[nH]c2ccccc12)NC(=O)[C@@H](CC=C)CC(=O)N[C@@H](CO)Cc1ccccc1	19.2
C[C@H](O)C#Cc1ccc2c(c1)O[C@H](CN(C)C)[C@@H](C)CN([C@H](C)CO)S2(=O)=O	38.2
